The test system of experiment [1] is PRMT1 (protein arginine N-methyltransferase 1). The experiment can be described thus: PRMT1 binders on small-molecule microarrays, primary screen, biochemical, small-molecule microarray, 635 nm fluorescence (AID 1088).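 Further: binding of Prmt1 protein to compounds spotted on small-molecule microarray slides.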 To be noted: small-molecule microarray binding, higher = more signal.
The nature of experiment [2]: yeast growth modulation, basal conditions, primary screen, YJM789 clinical isolate, OD600, 24 h (AID 1089).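 Further: growth of clinical yeast isolate S. cerevisiae YJM 789 seeded 1000 cells per well; test concentration not given here.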 Particulars: S. cerevisiae YJM789 growth, higher = more signal, called active from +8 up or from −8 down.
The nature of experiment [3]: fission yeast growth modulation, primary screen, strain 972, OD600, 24 h, no modulator (AID 1090).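 Further: basal condition with compound alone and no growth modifier present; test concentration not given here.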 Particulars: S. pombe 972 growth, higher = more signal, called active from +8 up or from −8 down.
Experiment [4] can be described thus: S. cerevisiae growth modulation with rapamycin, primary screen, strain BY4716, OD600, 96 h (AID 1091). Further: test concentration not given here. To be noted: higher = more signal, called active from +8 up or from −8 down.
The target in experiment [5] is Torsin-1A-interacting protein 2 (Homo sapiens) (UniProt Q8NFQ8). The experiment can be described thus: LULL1 binders on small-molecule microarray, primary screen, cell lysate, human LULL1 lysate, 635/667 nm fluorescence (AID 1092).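 Further: probe is lysate of COS7 cells overexpressing human LULL1; score merges per-feature 667 nm fluorescence with signal-to-noise.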 To be noted: hLULL1 lysate binding, 635 nm fluorescence, higher = more signal.
Sequence of Torsin-1A-interacting protein 2 (Homo sapiens) (Q8NFQ8 whole entry, looked up): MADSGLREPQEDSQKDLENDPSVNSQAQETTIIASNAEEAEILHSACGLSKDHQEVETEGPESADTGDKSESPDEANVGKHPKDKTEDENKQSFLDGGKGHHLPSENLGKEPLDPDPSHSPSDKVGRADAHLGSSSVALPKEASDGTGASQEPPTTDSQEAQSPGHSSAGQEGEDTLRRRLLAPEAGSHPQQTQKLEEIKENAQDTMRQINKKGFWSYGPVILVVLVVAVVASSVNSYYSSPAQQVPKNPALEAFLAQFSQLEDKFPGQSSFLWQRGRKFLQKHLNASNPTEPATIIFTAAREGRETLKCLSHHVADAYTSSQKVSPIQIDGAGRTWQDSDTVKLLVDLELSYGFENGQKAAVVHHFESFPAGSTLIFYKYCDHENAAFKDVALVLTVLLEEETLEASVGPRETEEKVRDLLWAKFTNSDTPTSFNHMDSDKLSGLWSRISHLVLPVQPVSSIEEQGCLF
Experiment [6] in a line: E. coli growth modulation, two-sided OD650, primary screen, E. coli filamentation project, strain DRC41, 24 h (AID 1093).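 Further: MC1000 strain lacking acrAB efflux and sulA so SOS filamentation is blocked; test concentration not given here.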 To be noted: OD650, 24 h, higher = more signal, called active from +8 up or from −8 down.
Experiment [7] is described as follows: small-molecule microarray binders of probe aLefty2, primary screen, biochemical, biotinylated probe, 635/667 nm fluorescence (AID 1094).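 Further: score merges spot fluorescence near 667 nm with spot signal-to-noise ratio.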 To be noted: higher = more signal.
The subject of experiment [8] is Noggin (protein binding on small-molecule microarray). Nature of the experiment: Noggin binders on small-molecule microarray, primary screen, biochemical, 635/667 nm fluorescence (AID 1095).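 Further: score merges 667 nm feature fluorescence with signal to noise over triplicate slides.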 To be noted: 635 nm fluorescence, higher = more signal.
Experiment [9] deals with Neurogenic locus notch homolog protein 3 (Homo sapiens) (UniProt Q9UM47). The experiment can be described thus: NOTCH3 binders on small-molecule microarray, primary screen, biochemical, 635/667 nm fluorescence (AID 1096). To be noted: NOTCH3 binding, 635 nm fluorescence, higher = more signal.
Sequence of Neurogenic locus notch homolog protein 3 (Homo sapiens) (Q9UM47 whole entry, looked up): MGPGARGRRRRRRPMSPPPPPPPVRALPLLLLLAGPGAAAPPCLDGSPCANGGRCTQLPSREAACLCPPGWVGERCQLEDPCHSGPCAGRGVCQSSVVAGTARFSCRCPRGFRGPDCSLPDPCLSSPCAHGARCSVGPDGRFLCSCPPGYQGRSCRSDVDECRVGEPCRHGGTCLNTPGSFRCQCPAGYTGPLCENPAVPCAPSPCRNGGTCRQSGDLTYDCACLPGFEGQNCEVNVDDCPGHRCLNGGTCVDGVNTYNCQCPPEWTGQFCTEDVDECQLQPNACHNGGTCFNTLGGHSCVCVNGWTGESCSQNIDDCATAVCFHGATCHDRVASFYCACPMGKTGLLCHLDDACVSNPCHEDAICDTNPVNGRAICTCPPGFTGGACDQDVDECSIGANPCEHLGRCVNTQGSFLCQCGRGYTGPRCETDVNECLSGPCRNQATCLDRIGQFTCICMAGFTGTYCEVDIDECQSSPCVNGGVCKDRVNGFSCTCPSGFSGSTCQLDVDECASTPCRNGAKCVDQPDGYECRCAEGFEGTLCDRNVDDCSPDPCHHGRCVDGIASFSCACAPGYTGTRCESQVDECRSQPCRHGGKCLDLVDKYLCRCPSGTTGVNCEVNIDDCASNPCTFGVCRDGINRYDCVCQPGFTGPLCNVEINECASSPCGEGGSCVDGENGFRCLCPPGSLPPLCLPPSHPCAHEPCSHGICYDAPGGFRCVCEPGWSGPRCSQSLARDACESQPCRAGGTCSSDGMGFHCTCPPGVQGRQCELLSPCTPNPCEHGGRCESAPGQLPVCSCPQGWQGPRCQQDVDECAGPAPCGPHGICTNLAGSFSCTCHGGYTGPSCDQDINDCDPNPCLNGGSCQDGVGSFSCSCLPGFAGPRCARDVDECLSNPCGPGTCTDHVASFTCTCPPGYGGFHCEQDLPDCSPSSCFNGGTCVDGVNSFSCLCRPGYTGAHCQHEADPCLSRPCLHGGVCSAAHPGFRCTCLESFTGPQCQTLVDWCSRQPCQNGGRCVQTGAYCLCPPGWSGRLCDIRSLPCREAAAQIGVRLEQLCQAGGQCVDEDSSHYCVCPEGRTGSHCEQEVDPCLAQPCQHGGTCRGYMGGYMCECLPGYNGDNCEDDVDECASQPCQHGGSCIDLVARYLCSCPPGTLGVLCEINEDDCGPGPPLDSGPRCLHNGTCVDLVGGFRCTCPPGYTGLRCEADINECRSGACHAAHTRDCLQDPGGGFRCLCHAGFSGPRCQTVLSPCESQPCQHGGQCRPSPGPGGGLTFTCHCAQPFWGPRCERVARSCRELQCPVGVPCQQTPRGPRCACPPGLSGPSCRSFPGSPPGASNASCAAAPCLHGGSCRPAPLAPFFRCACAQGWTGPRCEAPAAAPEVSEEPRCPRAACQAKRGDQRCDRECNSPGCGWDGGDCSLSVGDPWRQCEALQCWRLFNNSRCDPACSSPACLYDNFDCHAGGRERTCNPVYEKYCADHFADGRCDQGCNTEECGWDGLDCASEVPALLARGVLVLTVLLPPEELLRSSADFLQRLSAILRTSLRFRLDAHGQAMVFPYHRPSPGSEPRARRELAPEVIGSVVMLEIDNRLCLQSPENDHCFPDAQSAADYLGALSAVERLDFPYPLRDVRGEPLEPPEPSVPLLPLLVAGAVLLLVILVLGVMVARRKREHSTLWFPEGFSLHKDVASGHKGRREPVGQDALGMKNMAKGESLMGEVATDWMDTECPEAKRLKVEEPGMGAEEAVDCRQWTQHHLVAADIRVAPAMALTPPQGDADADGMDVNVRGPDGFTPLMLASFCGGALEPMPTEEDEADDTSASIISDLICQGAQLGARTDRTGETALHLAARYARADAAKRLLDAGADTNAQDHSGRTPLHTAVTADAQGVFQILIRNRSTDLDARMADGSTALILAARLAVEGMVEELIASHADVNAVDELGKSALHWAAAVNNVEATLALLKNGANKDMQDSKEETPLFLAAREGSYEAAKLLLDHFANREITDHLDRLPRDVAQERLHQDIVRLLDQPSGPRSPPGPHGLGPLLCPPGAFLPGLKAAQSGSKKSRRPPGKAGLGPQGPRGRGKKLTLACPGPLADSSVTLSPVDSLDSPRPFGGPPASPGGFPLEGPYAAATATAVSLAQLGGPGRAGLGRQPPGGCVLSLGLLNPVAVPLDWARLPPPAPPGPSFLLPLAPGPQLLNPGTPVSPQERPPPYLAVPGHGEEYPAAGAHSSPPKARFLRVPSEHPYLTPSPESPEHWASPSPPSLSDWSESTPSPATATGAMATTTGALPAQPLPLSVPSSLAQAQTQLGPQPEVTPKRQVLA
Experiment [10] is described as follows: small-molecule microarray binders of probe aEGFR, primary screen, biochemical, biotinylated probe, 635/667 nm fluorescence (AID 1097).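 Further: probe is a biotinylated anti-EGFR antibody binding compounds printed on slides; score combines fluorescence near 667 nm and signal to noise of each spot.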 To be noted: higher = more signal.

The source made the active and inactive calls.

Composite z-score and z-score data for 14 compounds are collected here from PubChem BioAssay.

On to `COc1ccc(C(=O)Nc2cccc(CN3C(=O)[C@]4(O[C@H](CC(=O)N5CCC[C@H]5CO)[C@@H]([Si](C)(C)c5ccc(OC)cc5)[C@@H]4C)c4ccccc43)c2)cc1`, for which the composite z-score in experiment [1] was 1.38; in experiment [5] it was 2.34; in experiment [7], -0.181; in experiment [8] it was 0.467; in experiment [9] it was 0.869; in experiment [10], -0.157. Moreover, the z-score was -0.979 (inactive) in experiment [2], -0.22 (inactive) in experiment [3], -0.378 (inactive) in [4] and 0.44 (inactive) in [6].
For `O=C1O[C@H](c2ccccc2)[C@H](c2ccccc2)N2[C@H]1[C@@H](C(=O)O)[C@]1(C(=O)Nc3ccc(C#CC4(O)CCCCCC4)cc31)[C@H]2c1ccc(OCCO)cc1`, the composite z-score is 1.37 in experiment [1]; 3.58 in experiment [5]; -0.124 in experiment [7]; -0.338 in experiment [8]; 0.528 in experiment [9]; -0.216 in [10]. Also, the z-score is 2.28 (inactive) in experiment [2], 0.219 (inactive) in experiment [3], 0.124 (inactive) in experiment [4] and -0.831 (inactive) in [6].
Regarding `CC(C)C(=C=CC[C@@H](O)c1ccccc1OCCO)C[C@@H](O)c1ccccn1`, the composite z-score is 0.439 in [1]; 2.67 in experiment [5]; -0.126 in experiment [7]; 0.538 in [8]; 0.878 in [9]; -0.099 in experiment [10]. Also, the z-score in experiment [2] is 2.46 (inactive); in experiment [3], -0.18 (inactive); in [4] it was -1.1 (inactive); in [6], -0.0287 (inactive).
As to `C=CCN1C(=O)[C@]2(O[C@H](CCO)[C@@H]([Si](C)(C)c3ccc(OC)cc3)[C@@H]2C)c2cc(NC(=O)[C@H](C)O)ccc21`, the composite z-score in experiment [1] was 1.53; in experiment [5], 2.77; in [7], -0.166; in experiment [8], 0.392; in experiment [9], 1.02; in [10] it was -0.151. Besides, the z-score is 0.83 (inactive) in [2], -0.759 (inactive) in experiment [3], 1.31 (inactive) in [4] and 0.64 (inactive) in [6].
As to `COC(=O)[C@@]1(Cc2ccccc2)[C@H]2c3cc(C(=O)N(C)C)n(Cc4c(-c5ccccc5)noc4C)c3C[C@H]2CN1C(=O)c1ccccc1`, the composite z-score in experiment [1] was -0.248; in experiment [5], 2.7; in [7] it was 0.531; in [8], -0.452; in experiment [9], 0.303; in experiment [10], 0.235. Further, the z-score in experiment [2] is 0.315 (inactive); in [3] it was 0.555 (inactive); in experiment [4], 2.84 (inactive); in [6], -1.07 (inactive).
As for `Cc1ccccc1C(O)C1C=CC2C(=O)N(C)C(=O)C2N1N1CCCCC1` (stereo not given), the composite z-score is 1.11 in experiment [1]; 3.18 in experiment [5]; 0.331 in experiment [7]; 0.21 in experiment [8]; 1.13 in experiment [9]; -0.0044 in [10]. Also, the z-score is 0.299 (inactive) in [2], 0.619 (inactive) in experiment [3], -0.417 (inactive) in experiment [4] and -1.24 (inactive) in [6].
For the compound `[N-]=[N+]=NCc1ccccc1C[C@]1(C(=O)NCC(O)CO)N=C(c2ccc(OCCCO)cc2)O[C@H]1c1ccccc1N=[N+]=[N-]` (stereo not given in full), the composite z-score in [1] is -0.384; in experiment [5] it was 2.61; in experiment [7], 0.679; in [8], -0.761; in experiment [9], -0.25; in [10], 0.428. Moreover, the z-score is 0.727 (inactive) in experiment [2], 0.325 (inactive) in experiment [3], 2.77 (inactive) in [4] and 1.02 (inactive) in [6].
On to `COC(=O)c1ccc(C(O)C2C=CC3C(=O)N(C)C(=O)C3N2NC(=O)OC(C)(C)C)o1` (stereo not given), for which the composite z-score amounted to 1.36 in [1]; 3.01 in [5]; 0.177 in [7]; 0.356 in [8]; 0.526 in experiment [9]; 0.0419 in [10]. For the same compound, the z-score in experiment [2] was -0.0904 (inactive); in experiment [3], 0.771 (inactive); in experiment [4], 0.122 (inactive); in experiment [6] it was -1.09 (inactive).
As for `C=C[C@@H](COC(C)=O)N(Cc1ccc([N+](=O)[O-])cc1)S(=O)(=O)c1ccc(Br)cc1`, the composite z-score in [1] was 0.876; in [5] it was 1.25; in experiment [7] it was 0.157; in experiment [8] it was -0.0608; in experiment [9], 0.733; in [10] it was 0.158. Moreover, the z-score was -0.0928 (inactive) in [2], -1.26 (inactive) in experiment [3], 3.93 (inactive) in experiment [4] and 2.1 (inactive) in experiment [6].
Take `NC(=O)NCC#Cc1ccc2c(c1)[C@]1(C(=O)N2)[C@H](C(=O)NC[C@H](O)c2ccccc2)[C@H]2C(=O)O[C@H](c3ccccc3)[C@H](c3ccccc3)N2[C@@H]1c1ccc(O)cc1`: the composite z-score came to 1.39 in experiment [1]; 2.9 in experiment [5]; 0.138 in [7]; 1.27 in experiment [8]; 1.13 in experiment [9]; 0.151 in experiment [10]. The z-score is 1.94 (inactive) in experiment [2], 1.06 (inactive) in experiment [3], 3.72 (inactive) in experiment [4] and -0.412 (inactive) in [6].
For `[N-]=[N+]=NCc1ccccc1[C@H]1OC(c2ccc(OCCCO)cc2)=N[C@@]1(CCS(=O)(=O)c1ccccc1)C(=O)N1CCOCC1`, the composite z-score in experiment [1] amounted to 1.27; in [5], 3.65; in experiment [7] it was 0.663; in experiment [8], 0.346; in [9], 1.1; in [10], 0.302. In addition, the z-score is 0.0373 (inactive) in experiment [2], 0.553 (inactive) in [3], 2.23 (inactive) in experiment [4] and 0.151 (inactive) in [6].
In the case of `CC(=O)NCCCC[C@@H]1NC(=O)[C@@H]2C[C@H](C(=O)NCCCCCCNC(=O)CS)[C@H](c3ccc(O)cc3)N2C1=O`, the composite z-score in experiment [1] was 1.5; in experiment [5], 1.46; in experiment [7] it was -0.103; in [8] it was 0.171; in experiment [9], 0.0726; in experiment [10], -0.142. For the same compound, the z-score in [2] is 0.372 (inactive); in experiment [3] it was -0.804 (inactive); in experiment [4] it was 0.778 (inactive); in experiment [6], -0.581 (inactive).
On to `CO[C@H]1O[C@H](CO)[C@@H](OC(=O)Nc2ccc3c(c2)OCO3)[C@H](OC(=O)Nc2ccccc2)[C@H]1OC(=O)Nc1ccccc1`, for which the composite z-score is 1.54 in experiment [1]; 3.4 in experiment [5]; -0.0702 in experiment [7]; 0.704 in experiment [8]; 1.15 in experiment [9]; -0.0354 in experiment [10]. Also, the z-score was 1.67 (inactive) in experiment [2], 0.383 (inactive) in [3], 1.76 (inactive) in [4] and -0.703 (inactive) in experiment [6].
As for `O=C1OCC=C[C@H]2OC34C=CCN(c5ccc(Cl)cc5)C(=O)[C@H]3N(CCCCCCO)C(=O)[C@@H]4[C@@H]12` (stereo not given in full), the composite z-score in [1] was -1.01; in experiment [5] it was 1.92; in experiment [7], -0.0936; in [8], -1.51; in experiment [9], -0.464; in [10], -0.273. In addition, the z-score was -0.88 (inactive) in experiment [2], -1.63 (inactive) in experiment [3], -0.787 (inactive) in experiment [4] and 0.437 (inactive) in experiment [6].
